# Screens from PubChem.
# Hits are enriched below; roughly 12% of the tested compounds scored in any of these assays.
# ALDH1A1 block: blocks purified human ALDH1A1 activity | Potency, µM (series often up to 75.3 µM), without a hit: at the highest dose activity, negative = inhibition, actives largely listed as inhibitors | P00352 | 220,000 tested, 7.3% active | Purified ALDH1A1, NADH fluorescence, propionaldehyde substrate; active = well fitted inhibition curve with a large enough effect, not every such curve was filed as active; inconclusive = small, poorly fitted or top-dose-only effect, or another doubt; inactive = no such curve, though single readings can be large or run the other way;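 note: plate controls were no enzyme wells and a reference inhibitor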
# VP16 counter: inhibits Gal4-VP16 luciferase reporter, ROR gamma counter-screen. 310,000 tested, 3.5% active. Potency, µM (doses to about 53.6 µM), inactives show at the highest dose activity, negative = inhibition, hits mostly inhibitors. AID 2546. Drosophila S2 Gal4-VP16 UAS-luciferase, luminescence, 20 h;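 note: Gal4-VP16 expression switched on by copper sulfate through the metallothionein promoter; nearly all actives have a fitted effect of over 50% in size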
# RORg inh: ROR gamma (mouse) transcription inhibition; Drosophila S2 Gal4-RORgamma UAS-luciferase reporter, 20 h; Potency, µM (top dose mostly 53.6 µM), for inactives: at the top dose activity change, negative = inhibition, hits mostly inhibitors; 310,000 tested, 5.4% active; AID 2551; note: nearly all actives have a fitted effect of over 60% in size
# Target sequence (P51450 whole entry, looked up, the tested form may be a part): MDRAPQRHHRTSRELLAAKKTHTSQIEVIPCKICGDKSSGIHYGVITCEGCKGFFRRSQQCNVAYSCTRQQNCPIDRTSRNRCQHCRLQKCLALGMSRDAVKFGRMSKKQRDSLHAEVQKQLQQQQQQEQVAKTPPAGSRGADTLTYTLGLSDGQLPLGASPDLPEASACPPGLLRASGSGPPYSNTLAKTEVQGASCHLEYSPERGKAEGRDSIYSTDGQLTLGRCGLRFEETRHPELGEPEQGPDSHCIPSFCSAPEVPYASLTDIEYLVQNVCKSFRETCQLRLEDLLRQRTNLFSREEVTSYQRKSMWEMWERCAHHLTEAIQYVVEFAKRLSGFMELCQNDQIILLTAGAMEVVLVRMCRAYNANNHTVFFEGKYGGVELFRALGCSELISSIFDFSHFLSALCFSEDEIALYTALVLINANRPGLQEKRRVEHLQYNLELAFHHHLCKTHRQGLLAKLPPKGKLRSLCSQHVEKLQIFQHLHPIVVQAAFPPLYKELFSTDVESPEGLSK
#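 ROR gamma transcriptional activity was tracked as Gal4-UAS luciferase output in stably transfected Drosophila Schneider cells, with compound added 1 hr before 700 uM copper sulfate induction and a 20 hr ambient-temperature incubation.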
# Sfp PPTase inh: blocks B. subtilis Sfp PPTase activity; Q9F4F7; Biochemical Sfp PPTase activity, qHTS; Potency, µM, inactives show largest response in the series, negative = inhibition, hits mostly inhibitors; 310,000 tested, 3.5% active; AID 1490;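 note: the enzyme is Sfp with the accession as filed and its product quenches rhodamine fluorescence; 0% = enzyme reaction without inhibitor and -100% = no enzyme wells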
#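 Fluorescence-quenching assay: 15 nM Sfp-PPTase preincubated 15 min at room temperature with compound, then 5 uM rhodamine-CoA and 12.5 uM BHQ-2-labelled YbbR peptide added. Fluorescence (ex 525/em 598 nm) read at start and after 30 min; difference gives rate.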
# PLK1 PBD inh: blocks phosphopeptide binding to human PLK1 polo-box domain; Plk1 PBD binding of FITC phosphopeptide, fluorescence polarization; P53350; Potency, µM, inactives show max response, negative = inhibition, most hits filed as inhibitors; 360,000 tested, 2.8% active; note: series mostly up to about 57 µM; nearly all actives have a fitted effect of over 65% in size
# * hit, by the source's call; ? = inconclusive; · = no result given; [ ] = remark or other dose. Unless noted, calls come from the whole dose curve; as a rule, active = well fitted curve in the direction sought with a large enough effect; inconclusive = small, poorly fitted or top-dose-only effect, or another doubt; inactive = no such curve, though single readings can be large; an effect the other way counts as inactive or inconclusive. Unless noted, % is set by controls: 0 for no effect and ±100 for the full control effect; potency is the fitted concentration of half-maximal effect.
SMILES,ALDH1A1 block,VP16 counter,RORg inh,Sfp PPTase inh,PLK1 PBD inh
Cc1cc(C)nc(NC(=O)/C=C/c2ccccc2Cl)n1,-3%,2%,?,-6%,-1%
COc1ccc2nc(NC(=O)CN(c3ccc(C)cc3)S(=O)(=O)c3c(C)nn(C)c3C)sc2c1,-6%,18µM*,0%,-9%,0%
COc1ccc(N/N=C(\C#N)C(=N)N2CCCCC2)cc1,·,-16%,-11%,-9%,5%
COc1ccc(C(=O)NN/C(C)=C/C(=O)c2ccccc2)cc1,·,5µM*,6.3µM*,17%,-10%
CCOC(=O)/C=C/[C@H]1CCc2cccc(Cl)c2O1,·,·,·,·,21µM*
S=c1[nH]nc(C2CCCCC2)n1/N=C/c1c(Cl)cccc1Cl,·,?,?,-10%,30µM*
CCN1C(=O)/C(=C2\SC(=S)N(c3c(C)n(C)n(-c4ccccc4)c3=O)C2=O)c2ccccc21,?,-10%[0.365 µM],-35%,17%,-7%
O=C1CC(N2CCOCC2)C(=O)N1c1ccc(Cl)cc1 (stereo not drawn),·,-11%,0%,10%,-10%
COCCn1c(-c2ccc(OC)cc2)cnc1SCC(=O)Nc1cccc2ccccc12,?,21%,5µM*,6%,0%
Cn1c(SC(C(=O)Nc2ccc(F)cc2)c2ccccc2)nc2ccccc21 (stereo not drawn),4%,?,11µM*,-11%,2%
CC1CCC(NC(=O)CCS(=O)(=O)c2ccc3c(c2)NC(=O)CS3)CC1 (stereo not drawn),·,-12%,-1%,-3%,-4%
O=S1(=O)C[C@H](N2CCOCC2)[C@@H](COCc2ccccc2)N1,·,·,·,·,-8%
Cc1cc(-c2ccc(Cl)cc2Cl)c(C#N)c(=O)[nH]1,·,-14%,18%,2%,17µM*
O=c1c(-c2cccs2)nc2cnc(Oc3cccc(Cl)c3)nc2n1C[C@H]1CCCO1,?,-20%,?,13%,·
CN(C)S(=O)(=O)c1cc(NC(=O)CSc2nn(-c3ccc(Cl)cc3)c(=S)s2)ccc1Cl,?,-2%,?,17%,3%
O=C(O)C1CC(=O)N(c2ccc(F)cc2)C1 (stereo not drawn),6%,6%,-9%,17%,27µM*
COc1ccc(CCN2C(=O)CSC2=Nc2ccc(C(C)C)cc2)cc1OC,·,?,?,-5%,-8%
COc1cc(-c2coc3c(C(=O)NCc4ccc(C(F)(F)F)cc4)cccc23)ccc1O,·,·,·,·,-9%
CCC1(C)Cc2c(C#N)c(SC)nc(N3CCOCC3)c2CO1 (stereo not drawn),·,·,·,·,3%
CSc1ccc(C(=S)N2CCN(Cc3ccccc3)CC2)cc1,2.2µM*,14%,-17%,14µM*,21µM*
CCCCc1nnc(NC(=O)CSc2nc(O)c(Cc3ccccc3)c(=O)[nH]2)s1,?,-5%,-4%,1%,27µM*
CCN(CC)c1ccc(C=Nc2ccc(C)cc2C)c(O)c1,20µM*,-11%,6%,-19%,-4%
COc1cccc(Nc2nc3ccccc3nc2NS(=O)(=O)c2ccc(NC(C)=O)cc2)c1,·,-2%,?,3%,67µM*
Cc1onc(-c2c(Cl)cccc2Cl)c1C(N)=S,?,?,7.9µM*,10%,4%
CCN(CC)S(=O)(=O)c1cccc(-c2n[nH]c(=S)n2/N=C/c2ccc(OC(F)F)cc2)c1,?,13µM*,-37%,?,?
SMILES,ALDH1A1 block,VP16 counter,RORg inh,Sfp PPTase inh,PLK1 PBD inh
Cc1nc(NC(=O)C2CCCC2)sc1Cc1ccc2c(c1)OCO2,?,11%,-24%,-12%,-2%
O=C(O)c1ccc([N+]2=Cn3c(nc4ccccc43)C2)cc1,16%[13.5 µM],·,·,·,·
BrC(Br)C(Br)Br,12%,11%,1%,·,·
O=C(CSc1nc2c([nH]c3ccccc32)c(=O)n1-c1ccccc1)N1CCOCC1,2.5µM*,-2%,1%,2%,0%
Cc1ccccc1Nc1nc(NCc2ccco2)c2ccccc2n1,?,-3%[10 µM],?,?,-12%
c1ccc(Nc2ncnc3ccc(-c4ccc5c(c4)OCO5)cc23)cc1,4%,-12%,?,11%,·
COc1cccc(-c2cc(NC(C)=O)c3ncc(-c4ccc(OC)c(OC)c4)n3c2)c1,·,·,·,·,-22%
CC(=O)Nc1cccc(/C(C)=N/NC(=O)c2ccc(O)cc2)c1,8%,?,11µM*,12%,6%
